DT40 TDP1 CPT = DT40-hTDP1 cell growth loss with CPT; chicken DT40 Tdp1-/-;hTDP1 cells + 20 nM CPT, ATP luminescence, 48 h; Potency, µM (top dose mostly 46.2 µM), for inactives: at the top dose activity change, negative = growth inhibition, most hits filed as inhibitors; 420,000 compounds, 12% hits; AID 686979; note: potency is the fitted concentration of half-maximal effect; nearly all actives have a fitted effect of over 55% in size
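Cell growth measured by CellTiter-Glo luminescence after a minimum 48 h, 37 C compound exposure with 20 nM CPT in Tdp1-knockout DT40 cells stably expressing hTDP1, seeded 400/well; qHTS titration format.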
TDP1 cell noCPT = qHTS for Inhibitors of human tyrosyl-DNA phosphodiesterase 1 (TDP1): qHTS in cells in absence of CPT; 420,000 compounds, 15% hits; AID 686978, 2013; DT40 Tdp1-/- hTDP1 cells, no CPT, ATP luminescence, 48 h; Potency, µM (top dose mostly 46.2 µM), for inactives: at the highest dose activity change, negative = growth inhibition, usual class: inhibitors; note: potency is the fitted concentration of half-maximal effect; nearly all actives have a fitted effect of over 55% in size
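Camptothecin absent (DMSO only). Human TDP1-complemented DT40 knockout cells, 400 cells/well, 37 °C for minimum 48 hr; ATP measured via CellTiter-Glo, 30 min dark incubation, luminescence.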
VP16 counter = inhibits Gal4-VP16 luciferase reporter, ROR gamma counter-screen; Drosophila S2 Gal4-VP16 UAS-luciferase, luminescence, 20 h; Potency, µM (titrated, usually from 53.6 µM), inactives show top-dose activity, negative = inhibition, hits mostly inhibitors; 310,000 compounds, 3.5% hits;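 note: Gal4-VP16 expression switched on by copper sulfate through the metallothionein promoter; potency is the fitted concentration of half-maximal effect; nearly all actives have a fitted effect of over 50% in size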
ELG1 repair inh = blocks ELG1-dependent DNA repair in HEK293T cells. HEK293T ELG1-luciferase reporter, luminescence, 16 h; DNA damage induced by 5-fluorouridine. Potency, µM (top dose mostly 46.1 µM), without a hit: top-dose activity change, negative = inhibition, most hits filed as inhibitors. 330,000 compounds, 2.3% hits. AID 504467; note: potency is the fitted concentration of half-maximal effect; nearly all actives have a fitted effect of over 55% in size
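In this reporter screen, reduction of luminescence relative to DMSO vehicle indicated activity. Compounds and 5-fluorouridine were added together to 2,000 cells per well, incubated for 16 hr at 37 °C, then developed with ONE-Glo.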
RORg inh = inhibitors of mouse ROR gamma transcriptional activity | AID 2551 | Drosophila S2 Gal4-RORgamma UAS-luciferase reporter, 20 h | 310,000 compounds, 5.4% hits | Potency, µM (highest dose often 53.6 µM), for inactives: at the top dose activity change, negative = inhibition, actives largely listed as inhibitors; note: potency is the fitted concentration of half-maximal effect; nearly all actives have a fitted effect of over 60% in size
Target sequence (P51450 whole entry, looked up, the tested form may be a part): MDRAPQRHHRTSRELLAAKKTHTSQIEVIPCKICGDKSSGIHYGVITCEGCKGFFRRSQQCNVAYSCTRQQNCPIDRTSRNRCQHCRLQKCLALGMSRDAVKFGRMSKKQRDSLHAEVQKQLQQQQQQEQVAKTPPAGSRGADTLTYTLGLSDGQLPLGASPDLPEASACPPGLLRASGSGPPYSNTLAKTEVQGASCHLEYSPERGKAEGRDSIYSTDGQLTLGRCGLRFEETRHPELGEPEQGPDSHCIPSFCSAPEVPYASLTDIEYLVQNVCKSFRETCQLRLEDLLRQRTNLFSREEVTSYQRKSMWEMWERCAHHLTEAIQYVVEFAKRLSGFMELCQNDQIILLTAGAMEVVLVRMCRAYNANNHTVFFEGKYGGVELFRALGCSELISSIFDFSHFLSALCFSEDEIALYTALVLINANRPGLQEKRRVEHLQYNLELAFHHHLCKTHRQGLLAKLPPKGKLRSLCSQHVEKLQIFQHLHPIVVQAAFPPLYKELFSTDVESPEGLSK
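Using a luciferase readout, inhibitors were identified by reduced reporter activity in Drosophila cells coexpressing a copper-inducible Gal4–ROR gamma fusion and UAS-driven Photinus luciferase, incubated 20 hr after 700 uM copper sulfate.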
IL-1B inflam inh = inhibitors of inflammasome signaling (IL-1 beta secretion); THP-1 LPS/ATP IL-1B secretion, AlphaLISA, 16 h; hits give low values; activity change, % at 57.5 µM; 360,000 compounds, 4.7% hits; in the data active = activity change below about -50%; inconclusive = mostly about -30% to -49%
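Secreted IL-1B measured by AlphaLISA bead assay after 16 h compound exposure of THP-1 cells; compounds (final up to 57.5 uM) added 1 h before LPS (250 ng/mL) and ATP (1.25 mM) stimulation; lower signal means less secretion.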
Numbers without * were called inactive; ? = inconclusive; / = not tested or not shown; [ ] = another dose, or the depositor's remark. Hits are enriched below; roughly 21% of the tested compounds scored in any of these assays. Unless noted, calls come from the whole dose curve; as a rule, active = well fitted curve in the direction sought with a large enough effect; inconclusive = small, poorly fitted or top-dose-only effect, or another doubt; inactive = no such curve, though single readings can be large; an effect the other way counts as inactive or inconclusive. % is set by controls: 0 for no effect and ±100 for the full control effect.

SMILES | DT40 TDP1 CPT | TDP1 cell noCPT | VP16 counter | ELG1 repair inh | RORg inh | IL-1B inflam inh
CCCNC(=O)C1(C)CCN(C(=O)COCc2ccccc2)C1 (stereo not drawn) | -4% | 0% | / | / | / | -56*
O=C(O)c1ccc(NC(=S)Nc2ccccc2)cc1 | ? | 2% | 29% | 17% | -38% | -2
Cc1cc(C)c(S(=O)(=O)N2CCN(c3ccc([N+](=O)[O-])c(-n4nc(C)cc4C)c3)CC2)c(C)c1 | 26µM* | 21µM* | -2% | ? | 8% | -4
CN(C)CC1CCCCC1OC(=O)c1ccc(Cl)cc1 (stereo not drawn) | -16% | ? | 11% | 4% | -42% | -3
Cc1oc(-c2ccc(-c3ccccc3)cc2)nc1CN(CCO)C(C)C | 15% | ? | ? | ? | 7.9µM* | -82*
CCN(CC)C(=O)COC(=O)c1ccc(C)c(NC(=O)c2ccco2)c1 | -6% | 1% | 1% | 7% | 23% | 21
CC(C)C1C(=O)N(Cc2cn(CCC3OCCCO3)nn2)CCS(=O)(=O)N1Cc1ccc(-c2ccncc2)cc1 (stereo not drawn) | ? | ? | / | / | / | 1
Cc1ccc(NC(=O)C2CCCN(S(=O)(=O)c3ccc(F)cc3)C2)cc1 (stereo not drawn) | 23µM* | 16µM* | / | / | / | /
Cc1ccccc1Cn1nc(C)c(NC(=O)c2noc3c2CCc2ccccc2-3)c1C | 21µM* | 13µM* | ? | ? | ? | -6
CCOC(=O)c1ccccc1NC(=O)CSc1nc(=O)[nH]c2c1CCC2 | 0% | -10% | / | / | / | /
CCOc1ccccc1C(=O)Nc1nnc(CC)s1 | 16µM* | 21µM* | ? | ? | ? | 14
Cc1ccc(S(=O)(=O)NC(=O)C2(C)CCN2C(=O)Cc2cc(F)ccc2F)nc1 (stereo not drawn) | -3% | 6% | / | / | / | 12
COc1ccc(OCC(=O)N2CCN(C(=O)c3cccc4ccccc34)CC2)cc1 | -11% | -12% | -11% | -5% | 18% | 4
Cc1ccc(Nc2nnc(SCC(=O)Nc3ccccc3[N+](=O)[O-])s2)cc1 | -11% | ? | -15% | -6% | ? | -15
CN(C)c1nc(-c2ccccc2C(F)(F)F)nc2ccccc12 | -12% | -14% | -7% | / | -5% | /
CCCCCCCCOC(=O)c1c(CSC(=N)N)n(C)c2cc(Br)c(OC(C)=O)cc12 | 6.5µM* | 7.3µM* | ? | ? | ? | -3
CC(C(=O)O)c1ccc2c(c1)CC(=O)c1ccccc1S2 (stereo not drawn) | -2% | -11% | / | / | / | /
Cc1cc(C)n(CC(=O)N/N=C/c2cccs2)n1 | 22% | -8% | ? | ? | -7% | -1
Cc1ccc(S(=O)(=O)N(C)C[C@H]2Oc3ncc(-c4ccccc4)cc3C(=O)N([C@@H](C)CO)C[C@@H]2C)cc1 | ? | 13µM* | / | / | / | -28
C=CCc1cccc(/C=N/NC(=O)C(C)Nc2ccc(C)cc2)c1O (stereo not drawn) | 16µM* | 8.2µM* | 2.8µM* | -8% | 0.56µM* | 0
Nc1ccc2c(c1)OCCOCCOCCOCCOCCO2 | -4% | 0% | -11% | 19% | -5% | 23
Cc1ccc(-n2[nH]c3c4c(ccc3c2=O)C(=O)c2ccccc2C4=O)cc1 | -8% | -21% | 3% | 17% | -5%[10 µM] | -4
CCCCn1nnnc1C(c1cc2ccccc2o1)N1CCN(C/C=C/c2ccccc2)CC1 (stereo not drawn) | 21µM* | 16µM* | / | / | / | -11
COc1cccc(C(=O)NC2CCN(C(=O)N3c4ccccc4Sc4ccccc43)CC2)c1 | ? | ? | ? | ? | ? | -57*
O=C(/C=C/c1cccc(C(F)(F)F)c1)OCC(=O)N1CCN(c2ccccc2)CC1 | ? | ? | / | 14% | / | -2
SMILES | DT40 TDP1 CPT | TDP1 cell noCPT | VP16 counter | ELG1 repair inh | RORg inh | IL-1B inflam inh
O=C(CSc1oc(-c2ccccc2)nc1S(=O)(=O)c1ccc(Cl)cc1)c1ccccc1 | 15µM* | 18µM* | / | / | / | /
O=C(CN1C(=O)S/C(=C/c2ccc(N3CCOCC3)cc2)C1=O)N1CCOCC1 | -19% | -12% | -28% | ? | -25% | 6
CCc1nc2c(OCc3ccc(Cl)cc3Cl)cccn2c1N(C)C(=O)c1ccccc1F | ? | ? | / | / | / | -27
CC(/C=N/Nc1nncc(=O)[nH]1)=C\c1ccccc1 | 23% | 2% | -6% | 6% | 15% | -1
Cc1ccccc1OCc1nnc(SCC(=O)Nc2ccc3c(c2)oc2ccccc23)n1C | ? | ? | ? | 0% | -24% | 0
COc1cc(-c2nnc(SCC(=O)N(Cc3ccccc3)C(C)(C)C)o2)cc(OC)c1OC | 13µM* | 15µM* | -1% | 21µM* | -22% | -56*
Cc1ccccc1Nc1cc(C(=O)NC2CCCC2)c2ccccc2n1 | -26% | -19% | / | / | / | /
O=C(NCCNC1CCC(c2ccccc2)CC1)c1cccs1 (stereo not drawn) | ? | ? | -2% | 7% | -10% | -72*
CCc1cc(-c2n[nH]c(=S)n2-c2ccccc2C)cs1 | -25% | -29% | 5.6µM* | 1% | 4µM* | 34
CC1CCc2c(sc(Nc3nc4c(F)cccc4s3)c2C(N)=O)C1 (stereo not drawn) | ? | 16µM* | 5µM* | ? | 5.6µM* | -78*
CC1(C(=O)NS(=O)(=O)c2ccccc2Cl)CCN1C(=O)Cc1ccc(Cl)cc1Cl (stereo not drawn) | 5% | -2% | / | / | / | 6
O=C(N/N=C/c1cccc(F)c1)c1cc(-c2ccco2)nc2ccccc12 | 15µM* | 10µM* | 13% | ? | -8% | 29
O=C(CSc1nnc2scc(-c3ccccc3)n12)N1CCCc2ccccc21 | -3% | -12% | 9% | 1% | -24% | -11
O=C(NC1CCCCCCC1)c1cc(-c2ccccn2)nc2ccccc12 | ? | 18µM* | -9% | -16% | -35% | 24
Cc1oc2cc(OCc3cnn(-c4ccccc4)c3)ccc2c(=O)c1Oc1ccccc1F | -65% | -75% | -13% | 4% | 32% | 32
Cc1cc(C)cc(NC(=O)c2cc(C)n(Cc3cccs3)c2C)c1 | 29µM* | 18µM* | -26% | ? | -37% | -9
CCOc1cc(CNc2ccccc2)cc(Br)c1OCc1ccccc1F | ? | ? | 2% | -19% | 24% | 5
O=C1CCC([N+](=O)[O-])C(c2ccccc2F)N1 (stereo not drawn) | -9% | -1% | 0% | 1% | 2% | -14
